Data on 36 molecules can be found in PubChem BioAssay AID624325 (Sanford-Burnham Center for Chemical Genomics, 2012).

Structures are written as SMILES. The whole screen tested about 2,300 compounds, of which about 1,000 (43%) were called active. The set was probably picked from earlier hits. These entries were drawn from the full list. Unmarked numbers belong to inactive results.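 How the source made its calls: active means compounds inhibiting the enzyme by at least 50% at 15 µM in any one of the replicates; inactive means the rest.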

In this assay the target is Fatty acid synthase (Homo sapiens) (UniProt P49327). In words: inhibition of human FAS-TE enzyme activity – biochemical, fluorescence intensity, single concentration, confirmation (AID 624325).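 Further: 0% = enzyme with DMSO only and 100% = wells lacking enzyme.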 The conditions noted are these: recombinant FAS-TE, OMFH fluorogenic substrate, at 15 µM, active compounds read high.
Chain of Fatty acid synthase (Homo sapiens) (P49327 whole entry, looked up): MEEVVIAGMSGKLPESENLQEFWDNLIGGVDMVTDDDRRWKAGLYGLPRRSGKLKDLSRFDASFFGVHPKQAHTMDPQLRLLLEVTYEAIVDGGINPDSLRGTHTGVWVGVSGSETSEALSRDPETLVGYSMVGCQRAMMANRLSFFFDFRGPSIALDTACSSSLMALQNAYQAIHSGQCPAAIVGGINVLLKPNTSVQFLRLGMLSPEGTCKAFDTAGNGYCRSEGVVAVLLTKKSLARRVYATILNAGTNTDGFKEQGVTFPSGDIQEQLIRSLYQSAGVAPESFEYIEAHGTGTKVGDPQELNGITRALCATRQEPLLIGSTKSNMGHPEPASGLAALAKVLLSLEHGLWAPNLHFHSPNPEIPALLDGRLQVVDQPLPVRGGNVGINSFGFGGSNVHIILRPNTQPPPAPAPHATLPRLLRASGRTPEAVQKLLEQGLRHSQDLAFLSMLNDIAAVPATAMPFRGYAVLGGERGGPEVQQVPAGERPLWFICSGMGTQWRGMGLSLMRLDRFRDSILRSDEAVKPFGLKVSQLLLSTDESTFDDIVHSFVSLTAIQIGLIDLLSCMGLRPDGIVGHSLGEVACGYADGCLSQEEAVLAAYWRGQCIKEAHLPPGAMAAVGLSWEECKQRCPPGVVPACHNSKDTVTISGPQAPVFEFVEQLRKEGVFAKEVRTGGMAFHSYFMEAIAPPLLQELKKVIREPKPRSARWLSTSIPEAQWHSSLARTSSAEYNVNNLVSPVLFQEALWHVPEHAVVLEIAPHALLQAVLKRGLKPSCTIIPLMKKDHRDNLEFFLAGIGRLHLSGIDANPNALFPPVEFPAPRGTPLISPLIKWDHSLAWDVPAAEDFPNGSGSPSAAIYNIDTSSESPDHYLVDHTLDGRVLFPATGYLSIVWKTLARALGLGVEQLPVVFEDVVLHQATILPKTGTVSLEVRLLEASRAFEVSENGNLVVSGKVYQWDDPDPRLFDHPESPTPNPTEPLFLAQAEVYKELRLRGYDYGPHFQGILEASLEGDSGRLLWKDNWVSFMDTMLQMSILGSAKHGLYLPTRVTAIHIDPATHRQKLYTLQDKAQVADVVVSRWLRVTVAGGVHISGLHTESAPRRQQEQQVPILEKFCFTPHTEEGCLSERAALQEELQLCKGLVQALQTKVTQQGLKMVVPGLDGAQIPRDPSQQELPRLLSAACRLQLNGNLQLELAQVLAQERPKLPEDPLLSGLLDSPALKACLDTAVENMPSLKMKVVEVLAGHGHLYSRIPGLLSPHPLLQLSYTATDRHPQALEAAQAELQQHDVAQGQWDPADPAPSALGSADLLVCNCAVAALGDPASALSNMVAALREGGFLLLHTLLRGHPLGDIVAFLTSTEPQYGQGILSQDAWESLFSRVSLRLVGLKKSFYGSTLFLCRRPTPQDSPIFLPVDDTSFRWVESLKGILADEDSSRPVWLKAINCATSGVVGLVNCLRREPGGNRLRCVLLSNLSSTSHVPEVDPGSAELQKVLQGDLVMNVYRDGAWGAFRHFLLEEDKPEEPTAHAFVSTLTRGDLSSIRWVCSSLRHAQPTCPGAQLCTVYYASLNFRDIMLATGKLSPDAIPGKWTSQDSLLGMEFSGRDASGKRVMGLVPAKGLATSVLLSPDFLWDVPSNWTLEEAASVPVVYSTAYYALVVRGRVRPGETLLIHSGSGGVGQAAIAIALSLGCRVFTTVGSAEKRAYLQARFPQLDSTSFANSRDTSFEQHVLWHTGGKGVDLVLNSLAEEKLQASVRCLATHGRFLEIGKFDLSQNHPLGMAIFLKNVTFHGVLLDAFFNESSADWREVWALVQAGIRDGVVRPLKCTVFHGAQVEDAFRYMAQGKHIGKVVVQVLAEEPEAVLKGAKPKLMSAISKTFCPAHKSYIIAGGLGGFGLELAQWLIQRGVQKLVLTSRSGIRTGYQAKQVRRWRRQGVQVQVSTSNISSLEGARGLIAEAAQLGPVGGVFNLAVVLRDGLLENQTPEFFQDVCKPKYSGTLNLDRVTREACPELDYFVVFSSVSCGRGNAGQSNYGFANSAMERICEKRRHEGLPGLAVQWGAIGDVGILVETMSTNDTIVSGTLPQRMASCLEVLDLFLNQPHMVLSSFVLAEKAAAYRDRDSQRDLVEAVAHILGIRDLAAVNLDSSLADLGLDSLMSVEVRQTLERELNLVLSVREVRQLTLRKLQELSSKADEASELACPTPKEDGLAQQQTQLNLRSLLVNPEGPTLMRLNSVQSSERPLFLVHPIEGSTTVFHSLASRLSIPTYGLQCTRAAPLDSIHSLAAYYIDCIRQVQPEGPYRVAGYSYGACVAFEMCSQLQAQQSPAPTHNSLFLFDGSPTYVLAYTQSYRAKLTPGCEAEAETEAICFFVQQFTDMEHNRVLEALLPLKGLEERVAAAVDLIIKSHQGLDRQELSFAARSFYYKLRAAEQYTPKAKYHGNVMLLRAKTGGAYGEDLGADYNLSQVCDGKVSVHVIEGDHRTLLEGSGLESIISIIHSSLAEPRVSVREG
On to `O=C(OC1CCOC1=O)c1ccc(-c2nc3ccccc3s2)s1` (stereo unspecified), for which the inhibition (commonly the relative decrease from the control value, in per cent) was 35.3%.

Consider `COc1ccc([N+](=O)[O-])cc1NC(=O)CC1SC(=Nc2cccc(C)c2C)N(/N=C(\C)c2ccc(C)cc2)C1=O` (stereo unspecified), for which the inhibition is 25.8%.

On to `O=c1oc(-c2ccco2)nc2sc3c(c12)CCCCC3`, for which the inhibition is 51% (active).

For `Cc1cccc(N2C(=O)N3[C@H](c4ccc(F)cc4)[C@@H]4C(=O)N(C5CCCCC5)C(=O)[C@@H]4[C@]3(Cc3ccccc3)C2=O)c1`, the inhibition is 10.1%.

Regarding `O=C(Nc1ccc(OC(F)(F)F)cc1)c1ccc2c(c1)no[n+]2[O-]`, the inhibition is 14.6%.

Take `COc1ccc(C2Nc3ccccc3C(=O)N2c2ccc(Cl)cc2)cc1Cn1cc([N+](=O)[O-])cn1` (stereo unspecified): the inhibition is 41.9%.

`Cc1cccc([C@@H]2[C@@H]3C(=O)N(Cc4ccccc4)C(=O)[C@@H]3[C@]3(Cc4ccc(Cl)cc4)C(=O)N(c4cccc(Cl)c4)C(=O)N23)c1`: the inhibition was 11.9%.

On to `Cc1ccc(C(=O)N/C(=C\c2cn(S(=O)(=O)N(C)C)c3ccccc23)C(=O)N2CCCC2)cc1`, for which the inhibition is 88.2% (active).

Take `Oc1c(Cl)cc(Cl)c(Cl)c1Cc1c(O)c(Cl)cc(Cl)c1Cl`: the inhibition is 70.1% (active).

As for `CCCN1Cc2cccc(C(=O)Nc3ccc(S(=O)(=O)N4CCCCCC4)cc3)c2C1=O`, the inhibition is 0.41%.

Turning to `Cc1ccc2c(c1)-c1c(ssc1=S)C(C)(C)N2C(=O)CN1C(=O)c2ccccc2C1=O`, the inhibition is 2.45%.

As for `COc1cc(-c2noc(C3CCCN(S(=O)(=O)c4cccc(Cl)c4)C3)n2)cc(OC)c1OC` (stereo unspecified), the inhibition was 30.8%.

Take `O=C(/C=C/c1cccc([N+](=O)[O-])c1)NCCSCc1ccco1`: the inhibition was 73.2% (active).

Take `O=C(c1ccc(Cl)c([N+](=O)[O-])c1)N1CCN(c2ccccc2)CC1`: the inhibition is 58.3% (active).

Consider `CC1(C)CC(=O)c2c(n(S(=O)(=O)c3ccccc3)c3ccc(NS(=O)(=O)c4ccccc4)cc23)C1`, for which the inhibition is 19.9%.

Turning to `CCOc1cc(/C=C(/C#N)c2ccc(Cl)cc2)cc(Cl)c1OCC(=O)O`, the inhibition is 63% (active).

Take `O=C(COC(=O)c1cc([N+](=O)[O-])ccc1NCc1ccccc1)NC1CCCCC1`: the inhibition is 37.6% (active).

For `CCN1C(=O)[C@H]2[C@@H](c3ccc(SC4CCCCC4)c(OC)c3)N[C@@](Cc3ccccc3)(C(=O)OC)[C@H]2C1=O`, the inhibition is 15.5%.

For the molecule `CC(C=Cc1ccccc1)=NNS(=O)(=O)c1ccc([N+](=O)[O-])cc1`, the inhibition was 71.2% (active).

On to `O=C1OCCN1C(=O)[C@H]1[C@H](c2ccc(Cl)cc2)C(c2cccc(Cl)c2)=NN1c1ccc(Br)cc1`, for which the inhibition was 15.5%.

As for `Cc1ccc(NC(=O)c2nc[nH]c2C(=O)N[C@@H](CCCCNC(=O)OC(C)(C)C)C(=O)OC(C)(C)C)cc1`, the inhibition is 83.9% (active).

Regarding `Cc1ccc(S/C(=N\S(=O)(=O)c2ccc(Cl)cc2)c2ccccc2)cc1`, the inhibition is 29.6%.

Turning to `COc1ccc(C2CC(c3ccccc3)=NN2C(=O)c2ccc(Cl)c([N+](=O)[O-])c2)cc1` (stereo unspecified), the inhibition is 21.3%.

For the molecule `Cc1noc(C)c1NC(=O)Nc1cccc2c1O[C@H](CN(C)C(=O)Nc1ccccc1)[C@@H](C)CN([C@H](C)CO)C2=O`, the inhibition was 61.3% (active).

On to `COc1ccc(CNC(=O)C[C@H]2C[C@H](C(=O)N3CCOCC3)[C@@]3(CCC4CCCC4)c4[nH]c5ccc(Cl)cc5c4CCN3C2=O)cc1OC`, for which the inhibition is 83.3% (active).

For `Cc1cccc(CS(=O)(=O)c2ncc(Cl)c(C(=O)Nc3ccc(F)cc3)n2)c1`, the inhibition is 53.2% (active).

As for `CCCCCCCCCCCCN1[C@@H](CC(C)=O)c2cc(F)cc(F)c2S1(=O)=O`, the inhibition is 9.68%.

Regarding `COc1ccc(-c2nnc(SC(=O)N3c4ccccc4Sc4ccccc43)o2)cc1`, the inhibition was 13.1%.

For `O=C(Nc1ccccc1Cl)/C(Cl)=C(\Cl)S(=O)c1ccccc1` (stereo unspecified), the inhibition was 76.4% (active).

For `O=C(Nc1cccc([N+](=O)[O-])c1)N1CCc2ccccc2C1`, the inhibition is 65.8% (active).

For the molecule `C/C(=N\Nc1nc(N2CCOCC2)nc(N2CCOCC2)n1)c1ccc([N+](=O)[O-])cc1`, the inhibition is 41.8% (active).

With `Cc1ccc(C)c(NC(=O)CSc2nc3c(oc4ccccc43)c(=O)n2-c2ccccc2)c1`, the inhibition is 31.1%.

Take `Cc1cccc(-n2c(SCC(=O)Nc3cccc(S(=O)(=O)NC4=NCCCCC4)c3)nc3ccccc3c2=O)c1C`: the inhibition was 18.8%.

`Cc1cccc(NC(=O)c2cc([N+](=O)[O-])ccc2N2CCN(C)CC2)c1`: the inhibition is 54% (active).

On to `COc1ccccc1C1CC(=O)n2c(nc(-c3ccccc3)c2-c2ccccc2)S1` (stereo unspecified), for which the inhibition is 0.79%.

In the case of `COc1ccc([N+](=O)[O-])cc1N(CC(O)Cn1nnc2ccccc21)S(=O)(=O)c1ccc(C)cc1` (stereo unspecified), the inhibition was 65.3% (active).
